# Vaccinia pol inh: inhibitors of vaccinia virus processive DNA synthesis (E9 polymerase); in vitro processive DNA synthesis, absorbance read-out; hits give low values; normalized absorbance, % (test concentration not listed); 46,000 compounds, 0.94% hits; in the data active means normalized absorbance mostly below about 85%, no sharp cut-off; inactive means mostly above about 86%
# The depositor's hits bear a star. This is one part of a sample in which hits are shown more often than they occur.
SMILES,Vaccinia pol inh
CCn1c(=O)cc(N2CCC(C)CC2)[nH]c1=O,66.3
CN1CCN(c2ncnc3sc(-c4ccccc4)cc23)CC1,50.4*
COc1cccc(C(=O)/C=C(\Nc2ccc3c(c2)COC3=O)C(=O)O)c1,96.8
Cc1csc(NC(=O)c2ccccc2C(=O)O)c1-c1nc2ccccc2s1,71.7*
COc1ccc2cc1Oc1ccc(cc1)C[C@H]1c3cc(c(OC)cc3CCN1C)Oc1c(OC)c(OC)cc3c1[C@H](C2)N(C)CC3,83.9*
O=C(CN1CCOCC1)Nc1ccccc1Oc1ccccc1,103.7
CC(C)C(=O)Nc1nnc(-c2ccccc2)s1,60.0*
COc1ccc2c(c1)cc1n2CCN2CCN=C12,76.3
COc1ccc(C2=NS(=O)(=O)N(C)C(C(=O)N3CCC(C(N)=O)CC3)=C2)cc1,69.6*
CCOc1ccc2c(c1)C1C=CCC1C(c1ccc(C(=O)OC)cc1)N2 (stereo unspecified),104.7
N#Cc1c(N)n(CCN)c2nc3ccccc3nc12,84.8*
Cc1ccc(S(=O)(=O)c2nc(C)oc2N(C)C)cc1,102.0
CCOC(=O)c1c(N=CN(C)C)c(C#N)c2n1CCC2,99.8
CC1(C)CC(=O)C=C(NC(=O)Nc2ccccc2)C1,102.1
CCOC(=O)c1oc2ccccc2c1NC(=O)c1ccc(S(=O)(=O)N(C)C)cc1,103.8
CC(=O)Nc1c2c(nn1-c1ccccc1)CSC2,98.6
CC(C)C(=O)Nc1nnc(-c2ccc(Cl)cc2)s1,100.0
CC(NC(=O)COc1ccccc1)C(c1ccccc1)N1CCN(C)CC1 (stereo unspecified),90.0
N[C@@H](CC1CCCCC1)C(=O)O,99.3
CCc1ccc(/C=C2/C(=O)N(c3ccccc3)N=C2C)cc1,91.6
Ic1ccc2nc(-c3ccccc3)cn2c1,113.3
Cc1ccc2cc3cc(C(=O)NCCCN4CCCCCC4)sc3nc2c1,66.0*
COC(=O)C(C(=O)OC)C(Nc1ccccc1)c1ccccc1 (stereo unspecified),20.0*
CC1CCN(C(=O)COC(=O)c2ccc(C#N)cc2)CC1,103.2
Clc1ccc(CCc2ccc(Cl)cc2)cc1,97.6
SMILES,Vaccinia pol inh
Cc1cc(Cl)ccc1OCC(=O)Nc1ncc(Br)s1,79.3
O=C(O)c1cc(-c2cccs2)nc2ccc(Br)cc12,33.8*
Cc1cccc(OC(=O)Cc2ccc(F)cc2)c1,100.9
NC(CC(=O)O)C1CC=CCC1 (stereo unspecified),90.8
Cc1c(CN(C)C)c2c(n1Cc1ccccc1)C(=O)c1ccc(Br)cc1-2,68.3*
CCc1ccc(NC(=O)CN2C(=O)CC(C)Sc3ccccc32)cc1 (stereo unspecified),96.5
COc1ccc(-c2noc(-c3ccc(Cl)c(Cl)c3)n2)cc1,100.3
c1ccc(CCNc2nc3ccccc3s2)cc1,101.3
CCc1cc(C(=O)Cc2nc3ccccc3n2C)c(O)cc1O,106.3
COC(=O)c1ccc(CSc2nnc3n(N)cnn23)cc1,101.1
CCOC(=O)CSC1=NN2CCCC(=O)N=C2S1,100.4
O=C(Nc1cccc(C2=NCCN2)c1)Nc1cccc(C2=NCCN2)c1,78.4*
O=C(NCCCc1ccccc1)C1c2ccccc2-c2ccccc21,98.0
O=c1cc(C(F)(F)F)nc(N2CCCC2)[nH]1,122.6
COc1ccc2cc3cc(C(=O)NC4CCCC(C)C4C)oc3nc2c1 (stereo unspecified),101.2
CC(Nc1cc(C)ccn1)=C(C#N)C#N,62.8*
O=C(Cn1ccsc1=NC(=O)c1ccco1)c1ccccc1,105.3
N#CC1=C(SCc2ccccc2)SC(c2ccccc2O)NC1=O (stereo unspecified),49.9*
O=C1c2ccccc2-c2n[nH]c(=O)c3ccc(N4CCOCC4)c1c23,99.4
Cn1c(CSCC(=O)Nc2ccccc2)nnc1SCC(=O)c1ccccc1,109.9
Cc1ccc(CNC(=O)c2oc3ccccc3c2-n2cccc2)cc1,108.3
Cc1nc2c(C)cccn2c1C(=O)Nc1ccc(F)cc1F,101.5
CN(C)[C@@H]1C(=O)C(C(N)=O)=C(O)[C@@]2(O)C(=O)C3=C(O)c4c(O)cccc4[C@@](C)(O)[C@H]3C[C@@H]12,98.9
COc1cccc(CN2COc3ccc4c(oc(=O)c5ccccc54)c3C2)c1,91.7
Nc1cc(=O)n(Cc2ccccc2)c(=O)n1-c1ccccc1,96.0
SMILES,Vaccinia pol inh
Brc1snnc1-c1ccccc1,110.7
CCc1ccc(NC(=O)c2sccc2-n2cccc2)cc1,101.5
OCCN=c1cc(-c2ccccc2)oc2ccc(Cl)cc12,41.3*
O=C(O)CCc1nc2ccc(C(=O)O)cc2[nH]1,99.5
O=C(Nc1nc2c(Cl)cccc2s1)C1CC1,101.1
CSc1nc2ccc3nc(NC(=O)c4ccccc4Cl)sc3c2s1,100.0
O=S(=O)(c1cccc(C(F)(F)F)c1)N(CCCN1CCOCC1)Cc1cccs1,84.5
Nc1nc2ccccc2cc1S(=O)(=O)c1ccccc1,87.5
NC(CSCc1ccccc1Cl)C(=O)O (stereo unspecified),99.0
CN(C)Cc1c[nH]c2ccccc12,98.5
COC(=O)CSc1nc(-c2ccccc2)cc(-c2ccccc2)c1C#N,99.3
Cc1ccc(CNc2nc3c(c(=O)[nH]c(=O)n3C)n2Cc2ccccc2C)cc1,99.0
CCOC(=O)[C@H](CCc1ccccc1)N[C@@H](C)C(=O)N1CCC[C@H]1C(=O)O,100.0
Cc1ccc(/C=C2/Sc3ccccc3NC2=O)cc1,99.0
COc1ccc2c(c1)c(C#N)c1n2CCN=C1N(C)C,104.6
CC1CCCC(C)N1CCNc1nc2ccccc2c2nc(-c3ccccc3)nn12 (stereo unspecified),58.9*
CC(C)OC(=O)CSc1ncnc2scc(-c3ccccc3)c12,102.9
CC1(C)Cc2ccccc2/C(=C/C(=O)Nc2ccccc2)N1,86.2*
COc1ccc2c(c1)c1nc(N(C)C)nc3c1n2CCN3C,11.2*
O=C(O)c1cccc(-c2ccc(/C=C3/SC(=O)N(c4ccccc4)C3=O)o2)c1,95.4
c1ccc2cc(CNCCc3ccc4c(c3)OCO4)ccc2c1,104.7
COc1ccc(NC(=O)c2ccc3nc(C)c(C)nc3c2)cc1,100.6
c1ccc(-c2cc3c(N4CCc5ccccc54)ncnc3s2)cc1,101.7
Cc1cc(C(=O)NC(C)(C)C)on1,102.7
CC(=O)Nc1ccc(C(=O)OCC(=O)Nc2ccc3ccccc3c2)cc1,74.0
NC(Cc1ccccc1F)C(=O)O (stereo unspecified),99.4
O=c1cc(-c2ccccc2)[nH]c(=S)[nH]1,100.3
CN(C=O)CP(=O)(O)CCc1ccccc1,99.9
COC(=O)C(NC(=O)Nc1ccccc1)C(C)C (stereo unspecified),100.9
C1=Cc2ccccc2N2CC(c3ccc4ccccc4c3)N=C12 (stereo unspecified),102.3

# Screening data deposited in PubChem by ICCB-Longwood Screening Facility, Harvard Medical School.
